# Measurements: PubChem BioAssay AID862 (The Scripps Research Institute Molecular Screening Center, 2007)
# Screen size: about 190,000 compounds; about 1,700 (0.89%) were called active. What follows is part of a selection rich in actives, with near analogues and random picks from the rest. Values without a mark were called inactive.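 The calls were made as follows: active = inhibition above the mean inhibition across all screened compounds plus 3 SD (cut at about 44% in these data); inactive = the rest.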
# Assay: IL-6 driven STAT3 reporter inhibitors, primary screen, U3A cells, luciferase, luminescence, MLSCN library (AID 862);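 also: 0% = DMSO only wells and 100% = 100 µM nifuroxazide control wells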
# Details: IL-6 STAT3-luciferase reporter, at 5.5 µM, hits give high values
row,Structure (SMILES),inhibition
1,CC1=CC(=Cc2sc3ccccc3[n+]2C)C=C(C)O1,81.6% (active)
2,Cc1c(C(=O)O)cccc1-n1c(C)cc(/C=C2\C(=O)NC(=O)N(c3ccc4c(c3)OCO4)C2=O)c1C,2.2%
3,N#Cc1ccc(Cn2cc(C(=O)c3ccco3)c3ccccc32)cc1,10.3%
4,COc1cccc(-c2nc3ccc(N4CCN(C)CC4)cc3[nH]2)c1,85.4% (active)
5,O=C(CN1CCCC1=O)NCCc1ccccc1,3.6%
6,CN1CCN(c2cc(N3CCNCC3)ccc2[N+](=O)[O-])CC1,-1.6%
7,O=C(CCCn1c(=O)[nH]c2cc(Cl)ccc2c1=O)N1CCC2(CC1)OCCO2,14.5%
8,Cc1nc2ccc(N3CCN(C)CC3)cc2nc1C,-6.4%
9,COc1ccc(C(=O)CC2C(=O)N(C)C(=O)N(C)C2=O)cc1,8.6%
10,Cc1cccc(-n2c(O)c(/C=N/N3CCOCC3)c(=O)[nH]c2=S)c1,-17.9%
